Compound activity deposited in PubChem BioAssay by several laboratories.
PAFAH1B2 inh: PAFAH1B2 (human) inhibition. P68402. recombinant PAFAH1B2, FP-rhodamine activity probe, fluorescence polarization. inhibition, % at 3.39 µM. actives 1.2% (n = 340,000). AID 492953;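 active means inhibition above the mean of all tested compounds plus 3 SD, cut at about 24% in these data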;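 further: 0% = enzyme with DMSO and 100% = wells lacking PAFAH1B2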
DAGLB inhibitor: blocks human DAGLB lipase activity; Q8NCG7; HEK293T DAGLB membrane lysate, EnzChek fluorogenic substrate; inhibition, % at 5.17 µM; actives 0.059% (n = 340,000); in the data active means inhibition above about 34%;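 further: 0% = enzyme with vehicle and 100% = wells lacking enzyme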
pPAFAH FP inh: inhibitors of human plasma PAF acetylhydrolase (pPAFAH); Q13093; recombinant pPAFAH, FP-rhodamine probe fluorescence polarization; inhibition, % at 3.39 µM; actives 1.5% (n = 330,000); AID 463082;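 active means inhibition above the mean inhibition across the screen plus 3 SD, cut at about 25% in these data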;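 further: inhibitors block binding of the rhodamine activity-based probe so polarization drops; 0% = enzyme with DMSO and 100% = wells lacking pPAFAH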
Target sequence (Q13093 whole entry, looked up): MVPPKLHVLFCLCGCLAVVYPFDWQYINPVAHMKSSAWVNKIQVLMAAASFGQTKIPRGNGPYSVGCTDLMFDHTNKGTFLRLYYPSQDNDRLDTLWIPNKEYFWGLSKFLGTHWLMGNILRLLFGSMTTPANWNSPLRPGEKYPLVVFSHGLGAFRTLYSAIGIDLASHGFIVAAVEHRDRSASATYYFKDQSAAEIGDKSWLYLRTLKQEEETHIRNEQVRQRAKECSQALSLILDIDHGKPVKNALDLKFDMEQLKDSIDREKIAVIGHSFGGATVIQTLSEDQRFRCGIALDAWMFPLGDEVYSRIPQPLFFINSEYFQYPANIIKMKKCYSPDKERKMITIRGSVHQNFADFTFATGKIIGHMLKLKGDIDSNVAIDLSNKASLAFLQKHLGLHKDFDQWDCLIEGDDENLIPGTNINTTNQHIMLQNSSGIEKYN
ATG4B inh: inhibitors of human ATG4B cysteine protease; Q9Y4P1; ATG4B cleavage of LC3-PLA2, NBD-HPC fluorescence, 1 h; inhibition, % at 8.33 µM; actives 0.51% (n = 340,000); in the data active means inhibition above about 40%
PAFAH1B3 FP inh: PAFAH1B3 (human) inhibition. Q15102. recombinant PAFAH1B3, FP-rhodamine probe, fluorescence polarization. actives 0.28% (n = 340,000). inhibition, % at 3.39 µM;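 active means inhibition above the screen-wide average of all tested compounds plus 3 SD, cut at about 25% in these data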;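 further: 0% = enzyme with DMSO only and 100% = wells lacking PAFAH1B3 protein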
PAFAH2 inh: PAFAH2 (human) inhibition; recombinant PAFAH2, FP-rhodamine activity probe, fluorescence polarization; inhibition, % at 3.39 µM; actives 0.99% (n = 340,000);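 active means inhibition above the mean over all tested compounds plus 3 SD, cut at about 30% in these data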;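 further: inhibitors block probe labeling of enzyme so polarization drops; 0% = enzyme with DMSO and 100% = wells lacking PAFAH2 protein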
An asterisk follows results filed as active. Rows were chosen to be rich in hits. Some 3% of all compounds tested hit in one or more screens of this group.

Screening Cc1ccc(C)c(NP(=O)(Oc2ccccc2)Oc2ccccc2)c1 returned PAFAH1B2 inh -5, DAGLB inhibitor -7, pPAFAH FP inh -5, ATG4B inh 11, PAFAH1B3 FP inh 6 and PAFAH2 inh 0.
`Cc1cc(C)cc(OCCOc2cccc(C=C3C(=O)NC(=O)NC3=O)c2)c1` gave PAFAH1B2 inh -3, DAGLB inhibitor -1, pPAFAH FP inh 12, ATG4B inh 29, PAFAH1B3 FP inh 8 and PAFAH2 inh -3.
O=C(Oc1ccc([N+](=O)[O-])cc1)N1CCC(N2CCCCC2)CC1 was read as PAFAH1B2 inh 1, DAGLB inhibitor -1, pPAFAH FP inh 34*, ATG4B inh -7, PAFAH1B3 FP inh -2 and PAFAH2 inh 19.
CCOc1cccc(OCC)c2c(C)[n+](CC3CCCO3)c(C)c1-2 (centres undefined) was read as PAFAH1B2 inh 15, DAGLB inhibitor 4, pPAFAH FP inh 19, ATG4B inh -4, PAFAH1B3 FP inh 6 and PAFAH2 inh 32*.
COC(=O)C12OCC34C(CC5C(C)=C(O)C(=O)CC5(C)C3C(O)C1O)OC(=O)C(OC(=O)/C=C(\C)C(C)C)C24 (centres undefined) was read as PAFAH1B2 inh -4, DAGLB inhibitor 2, ATG4B inh 14, PAFAH1B3 FP inh 8 and PAFAH2 inh -2.
O=C1NC(=O)[C@]2(Cc3ccccc3N3CCN(c4ccccc4)CC32)C(=O)N1c1ccccc1 (some centres undefined) was read as PAFAH1B2 inh 4, DAGLB inhibitor 8, pPAFAH FP inh 28*, ATG4B inh 4, PAFAH1B3 FP inh 3 and PAFAH2 inh 20.
`Cc1ccc(N2C(=O)/C(=C/c3ccc(CN(CCC#N)S(C)(=O)=O)o3)C(=O)NC2=S)cc1` gave PAFAH1B2 inh -5, DAGLB inhibitor 14, pPAFAH FP inh 28*, ATG4B inh 22, PAFAH1B3 FP inh 2 and PAFAH2 inh 33*.
`CC12Cc3cn[nH]c3C=C1CCC1C2CCC2(C)C1CCC2(C)O` (centres undefined) gave PAFAH1B2 inh 4, DAGLB inhibitor 6, ATG4B inh 3, PAFAH1B3 FP inh 5 and PAFAH2 inh -8.
For Cc1ccc(/C=C2\C(=O)NC(=S)N(c3ccc(F)cc3)C2=O)o1 the results were PAFAH1B2 inh 3, DAGLB inhibitor 0, ATG4B inh 5, PAFAH1B3 FP inh -2 and PAFAH2 inh 11.
CCOC(=O)C1CCCN(c2ccc([N+](=O)[O-])c3nonc23)C1 (centres undefined) was read as PAFAH1B2 inh 50*, DAGLB inhibitor -110, ATG4B inh -29, PAFAH1B3 FP inh 39* and PAFAH2 inh 46*.
O=[N+]([O-])/C=C/c1c(Cl)cccc1Cl was read as PAFAH1B2 inh 1, DAGLB inhibitor 2, ATG4B inh 6, PAFAH1B3 FP inh 5 and PAFAH2 inh 10.
Screening CC(C)OCCCNC(=O)c1c(N)n(CC2CCCO2)c2nc3ccccc3nc12 (centres undefined) returned PAFAH1B2 inh 26*, DAGLB inhibitor -12, pPAFAH FP inh 12, ATG4B inh -25, PAFAH1B3 FP inh 55* and PAFAH2 inh 28.
NCCc1cc(O)c(O)cc1O was read as PAFAH1B2 inh 55*, DAGLB inhibitor 3, ATG4B inh -3, PAFAH1B3 FP inh 88* and PAFAH2 inh 72*.
`O=P(NS(=O)(=O)c1ccc(Cl)cc1)(Oc1ccccc1)Oc1ccccc1` gave PAFAH1B2 inh 84*, DAGLB inhibitor 14, pPAFAH FP inh 1, ATG4B inh -13, PAFAH1B3 FP inh 7 and PAFAH2 inh -4.
O=C1NC(=O)C(=Cc2ccc(Oc3ccc([N+](=O)[O-])cc3)cc2)C(=O)N1 was read as PAFAH1B2 inh 7, DAGLB inhibitor 3, pPAFAH FP inh 1, ATG4B inh 6, PAFAH1B3 FP inh 3 and PAFAH2 inh 4.
`O=C(c1ccc(N2CCCCC2)c([N+](=O)[O-])c1)N1CCC2(CC1)OCCO2` gave PAFAH1B2 inh -1, DAGLB inhibitor 5, pPAFAH FP inh 34*, ATG4B inh 1, PAFAH1B3 FP inh 3 and PAFAH2 inh 7.
Screening Cc1ccccc1N1C(=O)NC(=O)/C(=C\c2ccc3c(c2)CCCN3Cc2ccccc2)C1=O returned PAFAH1B2 inh 13, DAGLB inhibitor 3, pPAFAH FP inh 11, ATG4B inh 11, PAFAH1B3 FP inh 3 and PAFAH2 inh 17.
Screening Cc1[nH]c2ccccc2c1CN1CCCCC1 returned PAFAH1B2 inh -1, DAGLB inhibitor -1, ATG4B inh 0, PAFAH1B3 FP inh 2 and PAFAH2 inh -1.
For Cc1cc(C)cc(N2C(=O)NC(=O)/C(=C\c3cccn3-c3ccc(Cl)cc3)C2=O)c1 the results were PAFAH1B2 inh 43*, DAGLB inhibitor 23, pPAFAH FP inh 6, ATG4B inh -9, PAFAH1B3 FP inh -2 and PAFAH2 inh 39*.
For CCc1ccc2nc(N3CCC(C(=O)N4CCC5(CC4)OCCO5)CC3)sc2c1 the results were PAFAH1B2 inh 1, DAGLB inhibitor -2, pPAFAH FP inh 29*, ATG4B inh -4, PAFAH1B3 FP inh 4 and PAFAH2 inh 1.
`COc1cc2c(cc1O)C[C@H]1NCCc3cc4c(c-2c31)OCO4` gave PAFAH1B2 inh 10, DAGLB inhibitor 5, pPAFAH FP inh 25*, ATG4B inh 3, PAFAH1B3 FP inh 18 and PAFAH2 inh 9.
`COc1ccc(CCN)cc1O` gave PAFAH1B2 inh 7, DAGLB inhibitor 0, pPAFAH FP inh 6, ATG4B inh 3, PAFAH1B3 FP inh -5 and PAFAH2 inh 9.
Nc1ccc(C2(c3ccc(N)cc3)CCCCC2)cc1 was read as PAFAH1B2 inh 38*, DAGLB inhibitor 5, pPAFAH FP inh 9, ATG4B inh -3, PAFAH1B3 FP inh 5 and PAFAH2 inh 2.
Screening O=C1NC(=S)NC(=O)C1=Cc1ccc2c(c1)CCN2CCCCl returned pPAFAH FP inh 29* and ATG4B inh 5.
`CC(=O)C1C(N2CC2)CC2C3CC=C4CC(O)CCC4(C)C3CCC21C` (centres undefined) gave PAFAH1B2 inh -2, DAGLB inhibitor 2, ATG4B inh 0, PAFAH1B3 FP inh 1 and PAFAH2 inh -5.
For NP(=O)(Oc1ccccc1Cl)Oc1ccccc1Cl the results were PAFAH1B2 inh 24*, DAGLB inhibitor -9, pPAFAH FP inh 1, ATG4B inh -5, PAFAH1B3 FP inh 2 and PAFAH2 inh -2.
For NC(Cc1ccccc1Cl)c1nn[nH]n1 (centres undefined) the results were DAGLB inhibitor 0.
Screening Cc1ccc(S(=O)(=O)NP(=O)(Oc2ccccc2)Oc2ccccc2)cc1 returned PAFAH1B2 inh 46*, DAGLB inhibitor 5, pPAFAH FP inh -2, ATG4B inh -14, PAFAH1B3 FP inh 24 and PAFAH2 inh 2.
